Experimental data taken from PubChem BioAssay AID624101 (Broad Institute, 2012).
The whole screen tested about 70,000 compounds, of which about 120 (0.17%) were called active. This is one part of a sample in which actives are shown more often than they occur. No stated cut-off is given here; in the data, active means inhibition above about 34%; inconclusive means no clear call, values can overlap the other calls; inactive means below about 11%.

Each molecule was assayed against Isocitrate dehydrogenase [NADP] cytoplasmic (Homo sapiens) (UniProt O75874) (assay: PubChem AID 624101). Settings: IDH1 R132H reductase, diaphorase/resazurin fluorescence, 60 min; at 10 µM; stronger effect = higher value.
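Further: 0% = DMSO and 100% = no enzyme.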

Isocitrate dehydrogenase [NADP] cytoplasmic (Homo sapiens), sequence (O75874 whole entry R132H): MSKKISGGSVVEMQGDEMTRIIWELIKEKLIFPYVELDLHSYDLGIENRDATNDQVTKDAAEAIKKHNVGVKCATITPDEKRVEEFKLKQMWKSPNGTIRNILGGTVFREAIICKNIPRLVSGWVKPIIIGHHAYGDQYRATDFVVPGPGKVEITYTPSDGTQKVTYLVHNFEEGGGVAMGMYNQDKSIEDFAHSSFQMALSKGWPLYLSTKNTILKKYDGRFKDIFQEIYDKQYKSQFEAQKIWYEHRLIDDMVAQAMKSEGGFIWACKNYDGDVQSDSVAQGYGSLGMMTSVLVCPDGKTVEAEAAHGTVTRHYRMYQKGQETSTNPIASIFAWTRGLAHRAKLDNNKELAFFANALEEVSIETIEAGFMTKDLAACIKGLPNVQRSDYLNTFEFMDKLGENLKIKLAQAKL

Structure (SMILES) | inhibition
Cc1ccc(S(=O)(=O)N[C@@H]2CC[C@H](CCn3cc(C4(O)CCCC4)nn3)O[C@H]2CO)cc1 | 0.172% (inactive)
C[C@@H]1CN([C@H](C)CO)S(=O)(=O)c2ccc(-c3ccc(C(=O)N(C)C)cc3)cc2O[C@@H]1CN(C)C(=O)Nc1ccccc1F | 0.371% (inactive)
COc1cccc(-c2ccc3c(c2)O[C@H](CN(C)C(=O)C2CCOCC2)[C@H](C)CN([C@H](C)CO)S3(=O)=O)c1 | -1.58% (inactive)
CO[C@H]1CN(C)C(=O)c2cc(NC(=O)Nc3ccccc3)ccc2OC[C@@H](C)N(C(=O)Nc2c(C)noc2C)C[C@@H]1C | -0.138% (inactive)
CO[C@H]1CN(C)C(=O)c2cc(NC(=O)c3ccccc3)ccc2OC[C@H](C)NC[C@H]1C | 0.304% (inactive)
C[C@@H]1CN([C@@H](C)CO)C(=O)c2cc(-c3ccccc3F)cnc2O[C@H]1CN(C)C(=O)C1CC1 | 0.564% (inactive)
O=C(Nc1ccccc1F)N[C@@H]1CC[C@H](CC(=O)N2CCCCC2)O[C@H]1CO | 0.211% (inactive)
CO[C@@H]1CN(C)C(=O)c2ccc(NC(=O)c3ccc(F)cc3)cc2OC[C@H](C)N(C)C[C@H]1C | 0.002% (inactive)
C[C@@H]1CN([C@@H](C)CO)C(=O)Cc2cc(NC(=O)CCCCCC(=O)Nc3ccccc3N)ccc2O[C@H]1CN(C)C(=O)Nc1ccc(C(F)(F)F)cc1 | 0.304% (inactive)
C[C@@H]1CN([C@H](C)CO)C(=O)c2cc(-c3ccc(C(=O)N(C)C)cc3)cnc2O[C@H]1CN(C)C(=O)C1CC1 | -0.906% (inactive)
O=C(Nc1ccc2c(c1)OCO2)N[C@@H]1CC[C@H](CC(=O)N2CCN(c3ccccc3)CC2)O[C@@H]1CO | -0.0065% (inactive)
CO[C@H]1CN(C)C(=O)c2cc(NS(=O)(=O)CC(F)(F)F)ccc2OC[C@@H](C)N(Cc2nccs2)C[C@@H]1C | 0.457% (inactive)
CCC(=O)Nc1ccc2c(c1)C(=O)N(C)C[C@H](OC)[C@H](C)CN(Cc1ccccc1F)[C@H](C)CO2 | 0.217% (inactive)
CO[C@@H]1CN(C)C(=O)c2cc(NS(C)(=O)=O)ccc2OC[C@@H](C)N(C(=O)C2CCC2)C[C@@H]1C | -0.303% (inactive)
CCC(=O)Nc1ccc2c(c1)C(=O)N(C)C[C@@H](OC)[C@H](C)CN(Cc1ccccc1C(=O)O)[C@@H](C)CO2 | -0.502% (inactive)
O=C(N[C@H]1CC[C@@H](CCNS(=O)(=O)c2ccc(Cl)cc2)O[C@H]1CO)c1cccc(F)c1 | -0.0045% (inactive)
O=C(C[C@H]1C=C[C@@H](NC(=O)NC2CCCCC2)[C@@H](CO)O1)NCc1ccc(Cl)cc1 | 0.05% (inactive)
CCCNC(=O)Nc1ccc2c(c1)C(=O)N(C)C[C@@H](OC)[C@@H](C)CN(C)[C@@H](C)CO2 | -0.291% (inactive)
COc1cccc(S(=O)(=O)Nc2ccc3c(c2)C(=O)N(C)C[C@@H](OC)[C@H](C)CN(C(=O)Cc2cccnc2)[C@H](C)CO3)c1 | 0.018% (inactive)
O=C(C[C@@H]1C[C@H]2c3cc(NC(=O)Nc4ccccc4F)ccc3O[C@H]2[C@@H](CO)O1)NC1CCCCC1 | -0.261% (inactive)
CO[C@H]1CN(C)C(=O)c2ccc(NC(=O)NC(C)C)cc2OC[C@H](C)N(Cc2cncnc2)C[C@@H]1C | 0.214% (inactive)

Structure (SMILES) | inhibition
CNC[C@H]1Oc2cc(C#Cc3ccccc3)ccc2S(=O)(=O)N([C@@H](C)CO)C[C@@H]1C | 4.92% (inactive)
C[C@@H]1CN([C@H](C)CO)C(=O)c2cc(-c3ccccc3)cnc2O[C@H]1CN(C)C(=O)Nc1ccccc1 | -0.031% (inactive)
CO[C@H]1CN(C)C(=O)c2cc(NC(C)=O)ccc2OC[C@H](C)N(C(=O)C2CC2)C[C@H]1C | -0.354% (inactive)
CC(=O)N[C@H]1CC[C@H](CCNC(=O)C2CC2)O[C@H]1CO | 0.591% (inactive)
C[C@H](NC(=O)N(C)C[C@@H]1OCc2ccccc2-c2ccccc2C(=O)N([C@H](C)CO)C[C@@H]1C)c1ccccc1 | -1.38% (inactive)
Cc1ccc(-c2cc(C(F)(F)F)n3nc(C(=O)NCCN4CCOCC4)c(Cl)c3n2)cc1 | -0.63% (inactive)
C[C@H](CO)N1C[C@H](C)[C@H](CN(C)C(=O)C2CCOCC2)Oc2ncc(-c3ccccc3)cc2C1=O | 0.163% (inactive)
COc1cccc(CNC(=O)c2cc3c(c(-c4cccc(-c5ccc(C#N)cc5)c4)n2)[C@@H](CCO)N([S@](=O)C(C)(C)C)C3)c1 | 0.432% (inactive)
CO[C@@H]1CN(C)C(=O)c2ccc(NS(=O)(=O)c3ccc(Cl)cc3)cc2OC[C@H](C)N(C(=O)NC(C)C)C[C@H]1C | 0.21% (inactive)
CN(C)C(=O)C[C@@H]1CC[C@@H](NS(=O)(=O)c2ccccc2)[C@H](CO)O1 | -0.243% (inactive)
C/C=C/c1ccc2c(c1)O[C@@H](CN(C)C(=O)Cc1ccccc1)[C@H](C)CN([C@@H](C)CO)S2(=O)=O | 0.0005% (inactive)
COCC(=O)Nc1ccc2c(c1)[C@H]1C[C@H](CC(=O)OC)O[C@@H](CO)[C@H]1O2 | -0.0115% (inactive)
Cc1ccc(S(=O)(=O)NCC[C@H]2CC[C@@H](NC(=O)C3CCOCC3)[C@@H](CO)O2)cc1 | 0.168% (inactive)
Cc1ccc(-c2cnc3c(c2)C(=O)N([C@@H](C)CO)C[C@H](C)[C@H](CN(C)C(=O)c2cccnc2)O3)cc1 | -1.23% (inactive)
COc1ccc(C(=O)Nc2ccc3c(c2)C(=O)N(C)C[C@@H](OC)[C@H](C)CN(C(C)=O)[C@@H](C)CO3)cc1 | 0.119% (inactive)
CO[C@@H]1CN(C)C(=O)c2cc(NC(=O)C3CC3)ccc2OC[C@@H](C)N(Cc2ccc(F)cc2)C[C@@H]1C | -0.084% (inactive)
CCC(=O)N(C)C[C@@H]1Oc2cc(C#CC(C)(C)O)ccc2S(=O)(=O)N([C@@H](C)CO)C[C@@H]1C | -1.91% (inactive)
CO[C@H]1CN(C)C(=O)c2ccc(NC(=O)c3ccc4c(c3)OCO4)cc2OC[C@@H](C)NC[C@@H]1C | 0.0335% (inactive)
O=C(N[C@H]1CC[C@H](CCn2cc(C3(O)CCCC3)nn2)O[C@H]1CO)C1CC1 | -0.0085% (inactive)
CO[C@@H]1CN(C)C(=O)c2cc(NC(=O)C3CCOCC3)ccc2OC[C@H](C)N(Cc2cccnc2)C[C@H]1C | -0.057% (inactive)
